In publication PMC12820563, “FoxP3 forms a head-to-head dimer in vivo and stabilizes its multimerization on adjacent microsatellites”:
Whole data set: some 16,000 sequences, median “rpm ratio (pull-down/input)” near 0.94, cut for the highest 2% near 1.7. The full list was thinned out, with the highest values kept by preference.

Each sequence was assayed against T1, MBP-FoxP1dN (Mus musculus, UniProt P58462 326-579) (assay: PD-seq (MBP pull-down with sequencing); 20 mM Tris-HCl pH 7.5, 100 mM NaCl, 1.5 mM MgCl2, 0.4 uM protein, 0.1 uM dsDNA library, 30 min, room temperature, amylose pull-down; high values mean tight binding). Conditions: protein: recombinant; tags: His6-MBP; chain copies: 2; dsDNA, one strand shown.
T1 sequence: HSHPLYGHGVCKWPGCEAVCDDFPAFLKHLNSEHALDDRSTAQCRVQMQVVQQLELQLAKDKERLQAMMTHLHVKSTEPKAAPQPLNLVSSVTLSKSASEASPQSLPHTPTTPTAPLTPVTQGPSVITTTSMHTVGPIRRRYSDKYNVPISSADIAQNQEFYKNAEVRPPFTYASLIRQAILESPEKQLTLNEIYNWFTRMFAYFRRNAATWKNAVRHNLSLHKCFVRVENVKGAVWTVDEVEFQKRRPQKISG
How it was run: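 Binding is the reads-per-million enrichment of pull-down relative to input, pooled across replicates. For this, 0.4 µM His6-MBP-tagged mouse FoxP3 or FoxP1 fragment lacking the N-terminus, made in E. coli, was incubated with 0.1 µM Klenow-filled double-stranded degenerate DNA library for 30 min at room temperature in Tris pH 7.5 buffer with NaCl and MgCl2. Complexes bound to amylose resin were washed three times before proteinase K released the DNA for PCR barcoding and Illumina sequencing.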

In order of falling binding signal:
1. GATGATTGTTCTCCCAGCTGATGAATTTATGTTGTCGAGTAAACAAATTTTCCTAATCTTTCTGTTCAAGCGCCATCTAC  2.86 RPM ratio (pull-down/input)
2. GATGATTGTTCTCCCAGCTGATGAATTGTTTATGTCGAGTAAACAAATTTTCCTAATCTTTCTGTTCAAGCGCCATCTAC  2.77 RPM ratio (pull-down/input)
3. GATGATTGTTCTCCCAGCTGATGAATTATGTTTGTCGAGTAAACAAATTTTCCTAATCTTTCTGTTCAAGCGCCATCTAC  2.67 RPM ratio (pull-down/input)
4. GATGATTGTTCTCCCAGCTGATGAATTTGTATTTTCGAGTAAACAAATTTTCCTAATCTTTCTGTTCAAGCGCCATCTAC  2.62 RPM ratio (pull-down/input)
5. GATGATTGTTCTCCCAGCTGATGAATTATATTTATCGAGTAAACAAATTTTCCTAATCTTTCTGTTCAAGCGCCATCTAC  2.43 RPM ratio (pull-down/input)
6. GATGATTGTTCTCCCAGCTGATGAATTATAAACATCGAGTAAACAAATTTTCCTAATCTTTCTGTTCAAGCGCCATCTAC  2.42 RPM ratio (pull-down/input)
7. GATGATTGTTCTCCCAGCTGATGAATTGTTGTATTCGAGTAAACAAATTTTCCTAATCTTTCTGTTCAAGCGCCATCTAC  2.21 RPM ratio (pull-down/input)
8. GATGATTGTTCTCCCAGCTGATGAATTATATTGATCGAGTAAACAAATTTTCCTAATCTTTCTGTTCAAGCGCCATCTAC  2.09 RPM ratio (pull-down/input)
9. GATGATTGTTCTCCCAGCTGATGAATTTATATTATCGAGTAAACAAATTTTCCTAATCTTTCTGTTCAAGCGCCATCTAC  2.04 RPM ratio (pull-down/input)
10. GATGATTGTTCTCCCAGCTGATGAATTATAAATATCGAGTAAACAAATTTTCCTAATCTTTCTGTTCAAGCGCCATCTAC  2.01 RPM ratio (pull-down/input)
11. GATGATTGTTCTCCCAGCTGATGAATTATTGTATTCGAGTAAACAAATTTTCCTAATCTTTCTGTTCAAGCGCCATCTAC  1.99 RPM ratio (pull-down/input)
12. GATGATTGTTCTCCCAGCTGATGAATTATTTATGTCGAGTAAACAAATTTTCCTAATCTTTCTGTTCAAGCGCCATCTAC  1.83 RPM ratio (pull-down/input)
13. GATGATTGTTCTCCCAGCTGATGAATTTTTGTATTCGAGTAAACAAATTTTCCTAATCTTTCTGTTCAAGCGCCATCTAC  1.8 RPM ratio (pull-down/input)
14. GATGATTGTTCTCCCAGCTGATGAATTATTTATATCGAGTAAACAAATTTTCCTAATCTTTCTGTTCAAGCGCCATCTAC  1.75 RPM ratio (pull-down/input)
15. GATGATTGTTCTCCCAGCTGATGAATTTGTATATTCGAGTAAACAAATTTTCCTAATCTTTCTGTTCAAGCGCCATCTAC  1.71 RPM ratio (pull-down/input)
16. GATGATTGTTCTCCCAGCTGATGAATTGTATTATTCGAGTAAACAAATTTTCCTAATCTTTCTGTTCAAGCGCCATCTAC  1.67 RPM ratio (pull-down/input)
17. GATGATTGTTCTCCCAGCTGATGAATTTGTTATGTCGAGTAAACAAATTTTCCTAATCTTTCTGTTCAAGCGCCATCTAC  1.55 RPM ratio (pull-down/input)
18. GATGATTGTTCTCCCAGCTGATGAATTTATGATGTCGAGTAAACAAATTTTCCTAATCTTTCTGTTCAAGCGCCATCTAC  1.51 RPM ratio (pull-down/input)
19. GATGATTGTTCTCCCAGCTGATGAATTACAAATGTCGAGTAAACAAATTTTCCTAATCTTTCTGTTCAAGCGCCATCTAC  1.44 RPM ratio (pull-down/input)
20. GATGATTGTTCTCCCAGCTGATGAATTTTGTATTTCGAGTAAACAAATTTTCCTAATCTTTCTGTTCAAGCGCCATCTAC  1.42 RPM ratio (pull-down/input)
21. GATGATTGTTCTCCCAGCTGATGAATTTATTATGTCGAGTAAACAAATTTTCCTAATCTTTCTGTTCAAGCGCCATCTAC  1.4 RPM ratio (pull-down/input)
22. GATGATTGTTCTCCCAGCTGATGAATTATAATTATCGAGTAAACAAATTTTCCTAATCTTTCTGTTCAAGCGCCATCTAC  1.37 RPM ratio (pull-down/input)
23. GATGATTGTTCTCCCAGCTGATGAATTGACGCTTTCGAGTAAACAAATTTTCCTAATCTTTCTGTTCAAGCGCCATCTAC  1.33 RPM ratio (pull-down/input)
24. GATGATTGTTCTCCCAGCTGATGAATTTGTAATTTCGAGTAAACAAATTTTCCTAATCTTTCTGTTCAAGCGCCATCTAC  1.31 RPM ratio (pull-down/input)
25. GATGATTGTTCTCCCAGCTGATGAATTTATAATATCGAGTAAACAAATTTTCCTAATCTTTCTGTTCAAGCGCCATCTAC  1.31 RPM ratio (pull-down/input)
26. GATGATTGTTCTCCCAGCTGATGAATTTCTGTATTCGAGTAAACAAATTTTCCTAATCTTTCTGTTCAAGCGCCATCTAC  1.3 RPM ratio (pull-down/input)
27. GATGATTGTTCTCCCAGCTGATGAATTGTATTCTTCGAGTAAACAAATTTTCCTAATCTTTCTGTTCAAGCGCCATCTAC  1.26 RPM ratio (pull-down/input)
28. GATGATTGTTCTCCCAGCTGATGAATTTACATCCTCGAGTAAACAAATTTTCCTAATCTTTCTGTTCAAGCGCCATCTAC  1.26 RPM ratio (pull-down/input)
29. GATGATTGTTCTCCCAGCTGATGAATTGATTATATCGAGTAAACAAATTTTCCTAATCTTTCTGTTCAAGCGCCATCTAC  1.26 RPM ratio (pull-down/input)
30. GATGATTGTTCTCCCAGCTGATGAATTTATTATATCGAGTAAACAAATTTTCCTAATCTTTCTGTTCAAGCGCCATCTAC  1.22 RPM ratio (pull-down/input)
31. GATGATTGTTCTCCCAGCTGATGAATTCTGTATTTCGAGTAAACAAATTTTCCTAATCTTTCTGTTCAAGCGCCATCTAC  1.18 RPM ratio (pull-down/input)
32. GATGATTGTTCTCCCAGCTGATGAATTACACAGTTCGAGTAAACAAATTTTCCTAATCTTTCTGTTCAAGCGCCATCTAC  1.18 RPM ratio (pull-down/input)
33. GATGATTGTTCTCCCAGCTGATGAATTATTCTTTTCGAGTAAACAAATTTTCCTAATCTTTCTGTTCAAGCGCCATCTAC  1.17 RPM ratio (pull-down/input)
34. GATGATTGTTCTCCCAGCTGATGAATTATATATATCGAGTAAACAAATTTTCCTAATCTTTCTGTTCAAGCGCCATCTAC  1.16 RPM ratio (pull-down/input)
35. GATGATTGTTCTCCCAGCTGATGAATTATATAAATCGAGTAAACAAATTTTCCTAATCTTTCTGTTCAAGCGCCATCTAC  1.16 RPM ratio (pull-down/input)
36. GATGATTGTTCTCCCAGCTGATGAATTATCTATATCGAGTAAACAAATTTTCCTAATCTTTCTGTTCAAGCGCCATCTAC  1.14 RPM ratio (pull-down/input)
37. GATGATTGTTCTCCCAGCTGATGAATTTATGTCGTCGAGTAAACAAATTTTCCTAATCTTTCTGTTCAAGCGCCATCTAC  1.14 RPM ratio (pull-down/input)
38. GATGATTGTTCTCCCAGCTGATGAATTAATTATATCGAGTAAACAAATTTTCCTAATCTTTCTGTTCAAGCGCCATCTAC  1.11 RPM ratio (pull-down/input)
39. GATGATTGTTCTCCCAGCTGATGAATTATATTAATCGAGTAAACAAATTTTCCTAATCTTTCTGTTCAAGCGCCATCTAC  1.1 RPM ratio (pull-down/input)
40. GATGATTGTTCTCCCAGCTGATGAATTGTCACAGTCGAGTAAACAAATTTTCCTAATCTTTCTGTTCAAGCGCCATCTAC  1.08 RPM ratio (pull-down/input)
41. GATGATTGTTCTCCCAGCTGATGAATTATAAAAATCGAGTAAACAAATTTTCCTAATCTTTCTGTTCAAGCGCCATCTAC  1.08 RPM ratio (pull-down/input)
42. GATGATTGTTCTCCCAGCTGATGAATTAATTATGTCGAGTAAACAAATTTTCCTAATCTTTCTGTTCAAGCGCCATCTAC  1.07 RPM ratio (pull-down/input)
43. GATGATTGTTCTCCCAGCTGATGAATTGCCAATTTCGAGTAAACAAATTTTCCTAATCTTTCTGTTCAAGCGCCATCTAC  1.04 RPM ratio (pull-down/input)
44. GATGATTGTTCTCCCAGCTGATGAATTCTTTATGTCGAGTAAACAAATTTTCCTAATCTTTCTGTTCAAGCGCCATCTAC  1.04 RPM ratio (pull-down/input)
45. GATGATTGTTCTCCCAGCTGATGAATTTTTTATGTCGAGTAAACAAATTTTCCTAATCTTTCTGTTCAAGCGCCATCTAC  1.04 RPM ratio (pull-down/input)
46. GATGATTGTTCTCCCAGCTGATGAATTGACTAAGTCGAGTAAACAAATTTTCCTAATCTTTCTGTTCAAGCGCCATCTAC  1.03 RPM ratio (pull-down/input)
47. GATGATTGTTCTCCCAGCTGATGAATTCTTTATATCGAGTAAACAAATTTTCCTAATCTTTCTGTTCAAGCGCCATCTAC  1.02 RPM ratio (pull-down/input)
48. GATGATTGTTCTCCCAGCTGATGAATTATATCTATCGAGTAAACAAATTTTCCTAATCTTTCTGTTCAAGCGCCATCTAC  0.985 RPM ratio (pull-down/input)
49. GATGATTGTTCTCCCAGCTGATGAATTTTGAATTTCGAGTAAACAAATTTTCCTAATCTTTCTGTTCAAGCGCCATCTAC  0.984 RPM ratio (pull-down/input)
50. GATGATTGTTCTCCCAGCTGATGAATTAGCACCGTCGAGTAAACAAATTTTCCTAATCTTTCTGTTCAAGCGCCATCTAC  0.962 RPM ratio (pull-down/input)
51. GATGATTGTTCTCCCAGCTGATGAATTAGTCCTCTCGAGTAAACAAATTTTCCTAATCTTTCTGTTCAAGCGCCATCTAC  0.936 RPM ratio (pull-down/input)
52. GATGATTGTTCTCCCAGCTGATGAATTAGGCTTGTCGAGTAAACAAATTTTCCTAATCTTTCTGTTCAAGCGCCATCTAC  0.93 RPM ratio (pull-down/input)
53. GATGATTGTTCTCCCAGCTGATGAATTGGCTATATCGAGTAAACAAATTTTCCTAATCTTTCTGTTCAAGCGCCATCTAC  0.923 RPM ratio (pull-down/input)
54. GATGATTGTTCTCCCAGCTGATGAATTATGTCTGTCGAGTAAACAAATTTTCCTAATCTTTCTGTTCAAGCGCCATCTAC  0.913 RPM ratio (pull-down/input)
55. GATGATTGTTCTCCCAGCTGATGAATTATCCCTGTCGAGTAAACAAATTTTCCTAATCTTTCTGTTCAAGCGCCATCTAC  0.907 RPM ratio (pull-down/input)
56. GATGATTGTTCTCCCAGCTGATGAATTTGAGTGATCGAGTAAACAAATTTTCCTAATCTTTCTGTTCAAGCGCCATCTAC  0.906 RPM ratio (pull-down/input)
57. GATGATTGTTCTCCCAGCTGATGAATTACTCGTCTCGAGTAAACAAATTTTCCTAATCTTTCTGTTCAAGCGCCATCTAC  0.904 RPM ratio (pull-down/input)
58. GATGATTGTTCTCCCAGCTGATGAATTAACGCGGTCGAGTAAACAAATTTTCCTAATCTTTCTGTTCAAGCGCCATCTAC  0.904 RPM ratio (pull-down/input)
59. GATGATTGTTCTCCCAGCTGATGAATTCACGCTGTCGAGTAAACAAATTTTCCTAATCTTTCTGTTCAAGCGCCATCTAC  0.895 RPM ratio (pull-down/input)
60. GATGATTGTTCTCCCAGCTGATGAATTCGAATCTTCGAGTAAACAAATTTTCCTAATCTTTCTGTTCAAGCGCCATCTAC  0.84 RPM ratio (pull-down/input)
61. GATGATTGTTCTCCCAGCTGATGAATTCCCTACCTCGAGTAAACAAATTTTCCTAATCTTTCTGTTCAAGCGCCATCTAC  0.836 RPM ratio (pull-down/input)
62. GATGATTGTTCTCCCAGCTGATGAATTCGCCCGTTCGAGTAAACAAATTTTCCTAATCTTTCTGTTCAAGCGCCATCTAC  0.826 RPM ratio (pull-down/input)
63. GATGATTGTTCTCCCAGCTGATGAATTTTAGGGGTCGAGTAAACAAATTTTCCTAATCTTTCTGTTCAAGCGCCATCTAC  0.805 RPM ratio (pull-down/input)
